HCMV inh: human cytomegalovirus inhibition | AID 1259415 | activity change, negative = inhibition, % at 57.5 µM | hit rate 4.5% among 410,000 | HFF cells, HCMV-luciferase reporter, 72 h; active compounds read low; in the data active = activity change below about -60%; inconclusive = no clear call, values can overlap the other calls; inactive = above about -39%
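Luciferase read-out from HCMV-luciferase-infected HFFs (MOI 1 PFU/cell) 72 h post infection at 37C; compounds added after 16 h cell attachment; activity normalized between buffer-only basal and Salinomycin (10uM) inhibitor controls.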
FMDV antiviral: blocks foot and mouth disease virus; hit rate 1.2% among 410,000; Potency, µM (doses to about 57.9 µM), usual class: inhibitors; FMDV antiviral cell-based qHTS; calls by dose curve; tested in HEK293T cells; note: read-out not given here; nearly all actives have a fitted effect of over 45% in size
Lassa entry inh: inhibitors of Lassa virus binding or cell entry. Lassa virus pseudotype entry inhibition, cell reporter. Potency, µM (doses to about 37.9 µM), most hits filed as inhibitors. hit rate 1.2% among 300,000. AID 540256; calls by dose curve; tested in HEK293 cells; note: nearly all actives have a fitted effect of over 50% in size
MARV entry inh: blocks Marburg virus binding to or entry into cells; AID 540276; Potency, µM (series often up to 37.8 µM), most hits filed as inhibitors; hit rate 1.8% among 300,000; Marburg virus pseudotyped entry inhibition, cell reporter; calls by dose curve; tested in HEK293 cells
VACV Venus inh: vaccinia inhibition (Venus reporter) | hit rate 0.46% among 330,000 | Potency, µM (highest dose often 36.5 µM), actives largely listed as inhibitors | Vaccinia virus Venus reporter expression, fluorescence; calls by dose curve; tested in A549 cells; note: nearly all actives have a fitted effect of over 30% in size
Vaccinia mCherry: inhibitors of vaccinia virus infection (mCherry reporter signal); AID 720579; Potency, µM (titrated, usually from 36.5 µM), most hits filed as inhibitors; Vaccinia virus mCherry reporter infection, fluorescence; hit rate 0.63% among 310,000; calls by dose curve; tested in A549 cells; note: nearly all actives have a fitted effect of over 35% in size
A number is an active result; – = inactive; ? = inconclusive; · = no result shown; ! = a repeat was not active; [ ] = remark or other dose. Shown are actives, neighbours in structure and some others; about 6.5% of the full set was active somewhere.

SMILES | HCMV inh | FMDV antiviral | Lassa entry inh | MARV entry inh | VACV Venus inh | Vaccinia mCherry
COc1c(-c2coc3cc4c(cc3c2=O)CC(OC(C)=O)C(C)(C)O4)ccc2c1C=CC(C)(C)O2 (stereo unspecified) | · | ? | · | · | – | –
Cc1cc(-c2ccc(N=Nc3c(S(=O)(=O)O)cc4cc(S(=O)(=O)O)cc(N)c4c3O)c(C)c2)ccc1N=Nc1c(S(=O)(=O)O)cc2cc(S(=O)(=O)O)cc(N)c2c1O | · | · | ? | 15.8µM | · | ·
COc1cccc(/C=C/C(=O)OCC(=O)Nc2ccc3c(c2)OCO3)c1 | -97 | – | · | · | – | –
CC(C)[C@H]1COCCS(=O)(=O)N1Cc1cccc([N+](=O)[O-])c1 | · | · | · | · | 28µM | ?
Clc1ccc(C(c2ccc(Cl)cc2)C(Cl)(Cl)Cl)cc1 | · | 3.5µM | · | · | – | –
CCOC(=O)c1cc(C)n(-c2ccccc2)c1C | -77.4 | – | – | – | –[7.34 µM] | –[7.34 µM]
COc1cccc2c1[C@@H]1CN(CCCCn3c(=O)[nH]c4c(sc5ncc(-c6ccccc6)nc54)c3=O)C[C@@H]1CO2 | – | – | ? | 7.9µM | ? | ?
COc1ccc(CN(C)C(=O)CCl)cc1 | – | ? | · | · | – | ?
O=C(COc1cccc2ccccc12)N/N=C/c1ccccc1OCc1ccc(C(=O)O)cc1 | – | – | – | ? | – | –
Cc1ccccc1N1CCN(C(=O)C2CCC(=O)N(C3CCCC3)C2)CC1 (stereo unspecified) | – | – | · | · | · | ·
Cn1cc(C(=O)C(F)(F)F)c2ccccc21 | – | – | – | – | – | ·
COc1cc2c(cc1OC)CN(C(=O)CSC1=NCCS1)CC2 | -69.3 | ? | · | · | – | –
Cc1ccc(C)c(N2CCN(C(=O)c3ccc(CSc4nc5ccncc5[nH]4)cc3)CC2)c1 | ? | 18µM | ? | ? | – | –
CC[C@]12c3[nH]c4cc(-c5ccco5)ccc4c3CCN1C(=O)[C@@H](CC(=O)NCc1cccc(C(F)(F)F)c1)C[C@@H]2C(=O)N1CCN(C(=O)c2ccco2)CC1 | – | ? | · | · | ? | 12.6µM
Cc1ccc(S(=O)(=O)CC(=O)Nc2cccc(C)n2)cc1 | – | – | – | ? | – | –
Cn1c(=O)c2c(nc(CN3CCC(Cc4ccccc4)CC3)n2CCN2CCOCC2)n(C)c1=O | – | – | 10µM | – | · | ·
CCc1cnc2c(c1SCc1c(F)cccc1Cl)c(=O)n(C)c(=O)n2C | – | ? | – | · | – | –
CC(C(=O)NCCN1C(=O)S/C(=C\c2cccnc2)C1=O)N1C(=O)c2ccccc2C1=O (stereo unspecified) | – | – | – | – | · | ·
CCCc1nc2oc3c(NCCOCCO)ncnc3c2c2c1COC(C)(C)C2 | -102 | ? | – | – | · | ·
COc1ccc(N2CCN(/C(=N\S(=O)(=O)c3ccc(C)cc3)Nc3nc(C)cc(C)n3)CC2)cc1 | – | – | 8.2µM | – | · | ·
Cc1ccc(S(=O)(=O)N2CCCc3cc(NC(=O)c4ccc(C(C)(C)C)cc4)ccc32)cc1 | – | – | – | · | – | –
OCCN1CCN(CCCN2c3ccccc3Sc3ccc(Cl)cc32)CC1 | – | – | 15µM | 5µM | ? | ?
CCN(CC(=O)NCc1ccc(Cl)cc1)C(=O)c1cnc(Cl)c(Cl)c1 | -62.6 | – | – | – | – | –
CC(=O)c1ccc(OC(=O)/C=C/c2ccccc2)cc1 | – | – | · | · | · | ·
CC(=O)c1c2c(cc3ccc(Cl)cc13)CCC2 | – | · | · | · | · | ·
SMILES | HCMV inh | FMDV antiviral | Lassa entry inh | MARV entry inh | VACV Venus inh | Vaccinia mCherry
CC(=O)Nc1ccc(S(=O)(=O)NCCC(=O)N2CCN(C(c3ccccc3)c3ccccc3)CC2)cc1 | ? | ? | 0.32µM | – | – | –
COc1ccc(-n2c(CNc3ccc(C)cc3)nnc2SCC(=O)Nc2nc(-c3ccccc3)cs2)cc1 | – | – | – | ? | · | ·
Cc1ccc(CNC(=O)c2ccc(Nc3nc4ccccc4n4nnnc34)cc2)cc1 | – | – | ? | ? | ? | ?
Cc1ccc(CN(C(=O)COc2cccc([N+](=O)[O-])c2)c2ccccn2)o1 | ? | – | ? | 2.82µM | – | –
COc1ccc(-n2c(C)cc(C(=O)COC(=O)Cn3cnc4ccccc43)c2C)cc1 | ? | – | – | – | – | ?
Cc1cc(Nc2cccc(Cl)c2)nc(NCc2ccccc2)n1 | -77 | ? | – | ? | · | ·
CC(C)c1c(C(=O)NCC(C)(C)N2CCOCC2)cnn1-c1nccc(-c2ccccc2F)n1 | · | – | · | · | – | –
COc1ccc(OC)c(/C=C/c2ccnc3ccccc23)c1 | -98 | – | ? | – | – | –
O=C(Nc1ccc(S(=O)(=O)N2CCCCC2)cc1)c1ccc(CN2CCOCC2)cc1 | · | · | ? | 8.2µM | ? | –
CCN(CC)c1ccc(/C=C/c2cc(Cl)nc3ccccc23)cc1 | · | · | · | · | – | –
Cc1cccc(-c2c3c(=O)n(C)c(=O)n(C)c3cn2-c2cc(N)c(Cl)cc2Cl)c1 | – | – | ? | ? | –[7.34 µM] | –[7.34 µM]
COC(=O)c1ccccc1NC(=O)CSc1nnnn1-c1ccc(C)cc1C | – | 32µM | ? | – | – | –
COc1ccc2nc(NC(=O)CN(C)S(=O)(=O)c3cccs3)sc2c1 | -72 | – | – | – | – | ?
CC(C)c1c(C(=O)NCc2ccncc2)cnn1-c1nccc(-c2cccs2)n1 | · | – | · | · | – | –
Cc1sc2ncn(CC(=O)N3CCN(c4ccccc4)CC3)c(=O)c2c1S(=O)(=O)N1CCC(C)CC1 | – | – | – | ? | – | –
CC(C)(C)c1ccc(-n2ncc3c2CCCC3NC(=O)c2ccncc2)cc1 (stereo unspecified) | – | ? | – | – | – | –
CCCCC(=O)NCCNc1nc2c(c(=O)n(C)c(=O)n2C)n1Cc1ccc(F)cc1 | – | – | 9.2µM | ? | ? | –
Nc1nc(N)c2cc(S(=O)(=O)c3ccc4ccccc4c3)ccc2n1 | -82.0 | – | · | · | ? | ?
Cc1ccc(CN2CCOc3ccc(CN4CCN(CCO)CC4)cc3C2)s1 | · | – | · | · | – | –
CCCOC(=O)c1ccc(NC(=O)c2ccccc2OC)cc1 | – | – | – | – | – | –
O=C(NC1CCN(Cc2ccccc2)CC1)c1ccccc1OCc1ccccc1 | – | ? | · | · | · | ·
Cc1cccn2c(=O)c3cc(C(=O)NCc4ccccc4)c(=N)n(CCCN4CCOCC4)c3nc12 | – | – | · | · | · | ·
O=c1c2ccccc2oc2c1ccc1ccccc12 | · | – | · | · | ? | ?
CC(=O)OC[C@H]1O[C@H](C#Cc2ccc(C)cc2C)C=C[C@@H]1OC(C)=O | · | · | · | – | · | ·
Cc1cccc(C)c1NC(=O)CN(C)C(=O)C1CCN(c2ncnc3sc(C)c(C)c23)CC1 | ? | ? | – | ? | ? | ?
CCc1nn(CC(=O)Nc2ccc(NC(C)=O)cc2)c(=O)c2cc3sccc3n12 | – | – | · | – | ? | ?
COc1ccccc1N1CCN(C(=O)Cn2ncc3c2-c2cc(C)ccc2OC3)CC1 | – | – | · | – | – | –
Cc1ccc(N=Nc2ccc(O)c3ncccc23)cc1C | -98.1 | – | · | · | · | ·
